“And” between values parts separate entries of the source, which are not always exact repeats. Identical values can stand only once. Screen size: about 3,300 compounds; about 280 (8.5%) were called active. The sample holds actives, similar compounds and a random draw of the others, so the mix is not that of the screen. Values without a mark were called inactive.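 The calls were made as follows: active = mean growth inhibition over the two runs of 50% or more; inactive = mean growth inhibition under 50%.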
Assay: A549 NSCLC cell proliferation inhibitors – ATP luminescence, human non-small cell lung line, primary screen (AID 371);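 also: compound exposure lasted 72 h before the ATP read; 0% = untreated cell signal and 100% = no luminescence left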
Settings: at 10 µM, active compounds read high

Q: With `COCCCn1cnc2c(c1=O)c1nc3ccccc3nc1n2CCc1ccccc1` as the molecule, how does the growth inhibition read?
A: 26.2%

Q: Which growth inhibition does the source give for `COC(=O)CSc1ncnc2c1sc1nc(-c3ccco3)c3c(c12)CC(C)(C)OC3` here?
A: 4.18%

Q: For `CCOC(=O)c1cc2c(=O)n3ccccc3nc2n(Cc2ccccc2Cl)c1=N`, which growth inhibition is on record?
A: 52.6% (active)

Q: With `CCCSc1nnc(NC(=O)Nc2ccc(F)cc2)s1` as the molecule, how does the growth inhibition read?
A: 70.3% (active)

Q: Which growth inhibition does the source give for `COc1ccccc1-c1nn2c(-c3ccc(C(C)(C)C)cc3)nnc2s1` here?
A: 83.3% (active)

Q: Which growth inhibition does the source give for `COc1ccc2c(c1OC)C(=O)O[C@@H]2[C@H]1c2c(cc3c(c2OC)OCO3)CCN1C` here?
A: 28.5%

Q: With `CCOC(=O)c1c(C)n(C)c2ccc(OC)c(NC(=O)CN3CCN(Cc4ccccc4)CC3)c12` as the molecule, how does the growth inhibition read?
A: 12.1%

Q: With `CCCCOc1ccc(C(=O)OC2CC(C)N(C)CC2C)cc1` (stereo not given) as the molecule, how does the growth inhibition read?
A: 90% (active)

Q: Which growth inhibition does the source give for `CCC(=O)Nc1nc2ccccc2n1Cc1ccccc1C` here?
A: 64.4% (active)

Q: Which growth inhibition does the source give for `CC(C)(C)c1cc(-c2ccco2)c(C#N)c(SCC#N)n1` here?
A: 5.39%

Q: With `COc1ccccc1NC(=O)CSc1nnc(-c2ccc(NC(C)=O)cc2)n1C` as the molecule, how does the growth inhibition read?
A: -3.92%

Q: For `CC(C)c1nc(NCCN2CCOCC2)c(C#N)c2c1COC(C)(C)C2`, which growth inhibition is on record?
A: 20.7%

Q: Which growth inhibition does the source give for `COc1cc(C)nc(Oc2ccc(OCCOc3ccc(C)cc3)nn2)n1` here?
A: 6.13%

Q: Which growth inhibition does the source give for `CC1(C)Cc2c(c(N3CCOCC3)nc3snc(N)c23)CO1` here?
A: 91% (active)

Q: Which growth inhibition does the source give for `O=C(O)CCSc1ccc2ccccc2n1` here?
A: 1.45%

Q: Which growth inhibition does the source give for `C=CCOC(=O)C1=C(C)NC(SCC(=O)N(CC)CC)=C(C#N)C1c1ccco1` (stereo not given) here?
A: 21.8%

Q: With `CC(=O)Nc1cc2c(cc1Br)OCCO2` as the molecule, how does the growth inhibition read?
A: -4.42%

Q: With `CC1CCc2cc(F)cc3c(O)c(C(=O)Nc4cnccn4)c(=O)n1c23` (stereo not given) as the molecule, how does the growth inhibition read?
A: 26.4%

Q: For `COc1ccccc1OCC(=O)Nc1ccc(S(=O)(=O)Nc2cc(C)nc(C)n2)cc1`, which growth inhibition is on record?
A: 5.4%

Q: Which growth inhibition does the source give for `CCCSc1nnc2n(-c3ccccc3OC)c(=O)c3c4c(sc3n12)CCC4` here?
A: 15.6%

Q: With `c1ccc(CSc2nnc(SCc3ccccn3)s2)nc1` as the molecule, how does the growth inhibition read?
A: -7.61%

Q: With `Cc1cc(-c2cc(-c3ccc(Cl)cc3)nc(N)c2C#N)co1` as the molecule, how does the growth inhibition read?
A: 30.1%

Q: For `COC(=O)c1[nH]c2cc(OC)ccc2c1NC(=O)CN1CCC(C(N)=O)CC1`, which growth inhibition is on record?
A: -2.17%

Q: For `COc1cccc2c(=O)c(SC(F)(F)C(F)C(F)(F)F)c(C)[nH]c12` (stereo not given), which growth inhibition is on record?
A: 46.7%

Q: For `CCOC(=O)Cc1[nH]nc2c1C(c1cc(OC)ccc1OC)C(C#N)=C(N)O2` (stereo not given), which growth inhibition is on record?
A: -2.35%

Q: For `CCn1cc(C(=O)NCCc2ccccc2)c(=O)c2cc(F)c(N3CCN(C)CC3)cc21`, which growth inhibition is on record?
A: 89.8% (active)

Q: Which growth inhibition does the source give for `CCC1=Nc2ccccc2NC2=C1C(=O)CCC2` here?
A: 1%

Q: For `C=CCOc1nc2c(c(=O)n(C)c(=O)n2C)n1Cc1c(Cl)cccc1Cl`, which growth inhibition is on record?
A: 25.2%

Q: Which growth inhibition does the source give for `CCCOc1ccccc1C(=O)NCCCC(=O)O` here?
A: -12.4%

Q: For `COc1ccc(C(=O)CCN2CCCCCC2)cc1`, which growth inhibition is on record?
A: 2.68%

Q: For `CCOC(=O)c1[nH]c2ccc(OC)cc2c1NC(=O)CCN1CCCC(C)C1` (stereo not given), which growth inhibition is on record?
A: 6.76%

Q: Which growth inhibition does the source give for `COc1ccccc1N=Cc1nc(-c2ccccc2)oc1OC(C)=O` here?
A: 51.8% (active)

Q: For `Cc1cc(/C(O)=C2\C(=O)C(=O)N(CCN(C)C)C2c2ccncc2)ccc1OCc1ccccc1` (stereo not given), which growth inhibition is on record?
A: 2.4%

Q: For `CN(C)CCCOC(=O)c1ccc(Cl)cc1Cl`, which growth inhibition is on record?
A: 5.84%

Q: With `Cn1c(NCC(O)c2ccccc2)nc2c1c(=O)n(Cc1ccc(Cl)c(Cl)c1)c(=O)n2C` (stereo not given) as the molecule, how does the growth inhibition read?
A: 88% (active)

Q: For `CCOc1cc2nc(-c3ccc(OC)c(OC)c3)nc(N3CCOCC3)c2cc1OC`, which growth inhibition is on record?
A: 66.5% (active)

Q: Which growth inhibition does the source give for `CCOC(=O)N1CCN(C(=O)c2cn(CC)c3cc(N4CCN(C)CC4)c(F)cc3c2=O)CC1` here?
A: 0.65%

Q: For `CN(C)CCCN1c2ccccc2Sc2ccc(C(F)(F)F)cc21`, which growth inhibition is on record?
A: 90.7% (active)

Q: Which growth inhibition does the source give for `COc1ccccc1Nc1ncnc2c1cnn2-c1cccc(C)c1` here?
A: 6.73%

Q: For `CC(C)OCCCNc1ncnc2c1cnn2-c1ccccc1`, which growth inhibition is on record?
A: 35.1%

Q: For `COc1cccc(C(=O)OCCN(C)C(C)(C)C)c1`, which growth inhibition is on record?
A: 0.03%

Q: Which growth inhibition does the source give for `Cc1ccc(-c2nn3c(-c4cccc(Cl)c4)nnc3s2)cc1` here?
A: 45%

Q: Which growth inhibition does the source give for `CC(C)(C)c1cccc(/C=N/O)c1O` here?
A: 84.1% (active)

Q: Which growth inhibition does the source give for `CCN1CCc2c(C#N)c(NCc3ccccc3)nc(NCCO)c2C1` here?
A: 3.07%

Q: Which growth inhibition does the source give for `Cc1cc(N2C(=O)C(=O)/C(=C(/O)c3ccc(F)cc3)C2c2ccc(F)cc2)no1` (stereo not given) here?
A: 9.16%

Q: Which growth inhibition does the source give for `O=C(NC1CCCCC1)[C@H](O)[C@@H](O)C(=O)NC1CCCCC1` here?
A: -22.3%

Q: With `CCOC(=O)C1=C(C)N=C2SC(C)C(=O)N2C1c1cccc(F)c1` (stereo not given) as the molecule, how does the growth inhibition read?
A: -4.33%

Q: With `COc1ccc2c(c1)nc(N)n2Cc1ccccc1` as the molecule, how does the growth inhibition read?
A: 21.8%

Q: For `Nc1c(Br)cc2oc(-c3ccccc3)nc2c1Br`, which growth inhibition is on record?
A: 31.4%

Q: Which growth inhibition does the source give for `CCOC(=O)c1[nH]c2ccc(F)cc2c1NC(=O)CCN1CCSCC1` here?
A: 0.98%

Q: With `O=CN1CCN(C(=O)CN2C(=O)c3ccccc3C2=O)CC1` as the molecule, how does the growth inhibition read?
A: -3.2%

Q: For `CCOc1ccc2nc(NC(NC(=O)CC)(C(=O)OC)C(F)(F)F)sc2c1` (stereo not given), which growth inhibition is on record?
A: 20.7%

Q: With `c1ccc2c(c1)[nH]c1c(N3CCSCC3)ncnc12` as the molecule, how does the growth inhibition read?
A: 33.6%

Q: For `COc1ccc(C2=CC(c3ccc(C)cc3)n3nnnc3N2)cc1` (stereo not given), which growth inhibition is on record?
A: 27.9%

Q: Which growth inhibition does the source give for `CCCCOc1cc(C(=O)NCCN(CC)CC)c2ccccc2n1` here?
A: 81.4% (active) and 70.4% (active)

Q: Which growth inhibition does the source give for `CCc1nc(N2CCN(C(=O)c3ccccc3)CC2)c(C#N)c2c1COC(C)(C)C2` here?
A: 36.6%

Q: With `CCc1nc(NC2CCCCC2)c(C#N)c2c1COC(C)(C)C2` as the molecule, how does the growth inhibition read?
A: 46.1%

Q: Which growth inhibition does the source give for `O=C1CC(NCc2ccncc2)C(=O)N1c1ccc(Cl)cc1` (stereo not given) here?
A: -4.36%

Q: For `C=C(C)CSC1=C(C#N)C(c2ccsc2)CC(=O)N1` (stereo not given), which growth inhibition is on record?
A: 11.7%

Q: Which growth inhibition does the source give for `CCOP(=O)(c1ccccc1)c1nc(-c2ccc(F)cc2)oc1N1CCCCC1` (stereo not given) here?
A: 35.1%

Q: Which growth inhibition does the source give for `Cc1nn(CC(=O)N2CCOCC2)c(=O)c2ccccc12` here?
A: 2.14%

Q: Which growth inhibition does the source give for `CCOc1cccc(-c2nnc3sc(-c4cc(OC)c(OC)c(OC)c4)nn23)c1` here?
A: 53.3% (active)

Q: For `O/N=C1\CCc2cc(Cl)ccc21`, which growth inhibition is on record?
A: -5.2%

Q: With `CC(C)COC(=O)CCNc1n[nH]c(=O)[nH]c1=O` as the molecule, how does the growth inhibition read?
A: 2.08%

Q: With `c1ccc2c(NCC3CCCO3)nc(-c3ccncc3)nc2c1` (stereo not given) as the molecule, how does the growth inhibition read?
A: 13.1%

Q: For `Cc1cc(OCCN2CCOCC2)nc2ccccc12`, which growth inhibition is on record?
A: 10.6%

Q: With `COc1ccc(N(CN2C(=O)C3C4C=CC(C4)C3C2=O)C(=O)c2ccco2)cc1` (stereo not given) as the molecule, how does the growth inhibition read?
A: 4.02%

Q: For `CCC1CCCCN1c1nc(-c2cccc(OC)c2O)nc2ccccc12` (stereo not given), which growth inhibition is on record?
A: 45%

Q: Which growth inhibition does the source give for `CC(C)(C#N)C(C)(C)c1nn[nH]n1` here?
A: -3.48%

Q: With `COc1ccc(Nc2nnc(C)c3ccccc23)cc1C(N)=O` as the molecule, how does the growth inhibition read?
A: -0.95%

Q: For `CCCC1C2C(=O)N(c3ccccc3OC)C(=O)C2ON1c1ccccc1` (stereo not given), which growth inhibition is on record?
A: 5.99%

Q: With `COc1ccccc1-c1cc(-c2cc(Cl)ccc2O)n[nH]1` as the molecule, how does the growth inhibition read?
A: 15%

Q: With `Cc1ccc2nc(C(F)(F)F)c(C#N)c(N)c2c1` as the molecule, how does the growth inhibition read?
A: 63.8% (active)

Q: Which growth inhibition does the source give for `N=c1c2c(-c3ccccc3)c(-c3ccccc3)n(Cc3ccccc3)c2ncn1CCCn1ccnc1` here?
A: 91.5% (active)

Q: With `CC(C)C(=O)N1CCN(c2nc(-c3ccccc3)c3c(c2C#N)CC(C)(C)OC3)CC1` as the molecule, how does the growth inhibition read?
A: 34.1%

Q: With `CCOC(=O)c1cc2cc(OC)ccc2[nH]1` as the molecule, how does the growth inhibition read?
A: 15.9%

Q: With `CCCCNC(=O)N1CCOCCOCCN(C(=O)NCCCC)CCOCC1` as the molecule, how does the growth inhibition read?
A: 2.17%

Q: With `CCOc1ccc(-c2nnc3sc(-c4ccccc4OC)nn23)cc1` as the molecule, how does the growth inhibition read?
A: -2.6%

Q: With `O=C(O)c1ccc(COc2c(F)c(F)c(F)c(F)c2F)o1` as the molecule, how does the growth inhibition read?
A: 3.65%

Q: With `CCCCC1CC1C(=O)Nc1ccc(OC)c(OC)c1` (stereo not given) as the molecule, how does the growth inhibition read?
A: 11%
